# According to article PMC7862700, “An all-to-all approach to the identification of sequence-specific readers for epigenetic DNA modifications on cytosine”:
# Columns and labels:
# Assay in all cases: DAPPL (digital affinity profiling via proximity ligation, sequencing); 10 mM Tris-HCl pH 7.5, 50 mM NaCl, 1 mM DTT, 4% glycerol, room temperature, 30 min; GST-TFs on glutathione beads, 16-mer random dsDNA library, 0.1% formaldehyde crosslink after washing; high values mean tight binding
# Details in all cases: protein: recombinant; tags: N-terminal GST; dsDNA, one strand shown
# FLI1 = molecular target: T1, FLI1 (Homo sapiens, UniProt Q01543 1-452)
# T1 sequence: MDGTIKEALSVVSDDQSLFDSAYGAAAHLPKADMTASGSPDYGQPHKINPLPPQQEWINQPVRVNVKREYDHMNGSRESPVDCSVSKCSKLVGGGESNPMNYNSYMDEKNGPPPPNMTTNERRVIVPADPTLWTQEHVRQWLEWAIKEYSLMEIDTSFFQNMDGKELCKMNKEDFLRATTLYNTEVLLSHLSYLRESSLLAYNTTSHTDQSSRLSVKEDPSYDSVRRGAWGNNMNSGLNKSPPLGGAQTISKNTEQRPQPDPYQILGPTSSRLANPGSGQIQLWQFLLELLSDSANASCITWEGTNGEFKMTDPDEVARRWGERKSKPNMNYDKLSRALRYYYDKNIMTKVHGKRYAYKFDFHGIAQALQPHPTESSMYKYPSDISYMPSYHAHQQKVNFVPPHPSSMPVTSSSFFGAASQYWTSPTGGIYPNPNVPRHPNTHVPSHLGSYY
# In short: (§1)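 After expression in yeast as GST fusions, human transcription factors were bound to glutathione beads, DNA-barcoded and mixed with a tag-only sample. The pools were incubated with 200 nmole of a 16-mer random double-stranded DNA library in Tris/NaCl/DTT/glycerol buffer (30 min, room temperature), washed and crosslinked with 0.1% formaldehyde. Proximity ligation with BsaI/T4 ligase ran for 1 h at 37 °C, before PCR amplification and sequencing on an Illumina NextSeq500. Binding signal is a hexamer's read frequency for a factor divided by its frequency for the tag-only sample.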
# ELK1 = molecular target: T2, ELK1 (Homo sapiens, UniProt P19419 1-428)
# T2 sequence: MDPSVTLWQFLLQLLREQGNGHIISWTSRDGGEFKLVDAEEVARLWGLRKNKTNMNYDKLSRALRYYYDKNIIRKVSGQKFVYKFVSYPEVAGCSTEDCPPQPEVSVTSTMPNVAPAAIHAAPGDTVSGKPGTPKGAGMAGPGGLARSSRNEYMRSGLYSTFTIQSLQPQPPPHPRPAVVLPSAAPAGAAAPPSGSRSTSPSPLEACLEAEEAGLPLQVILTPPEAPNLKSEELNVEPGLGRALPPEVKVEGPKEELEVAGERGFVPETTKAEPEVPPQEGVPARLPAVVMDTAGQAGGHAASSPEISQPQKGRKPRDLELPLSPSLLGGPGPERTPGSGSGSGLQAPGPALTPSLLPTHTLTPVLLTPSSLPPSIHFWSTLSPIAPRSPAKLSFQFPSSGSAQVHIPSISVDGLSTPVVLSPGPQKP
# In short: as §1
# GABPA = molecular target: T3, GABPA (Homo sapiens, UniProt Q06546 1-454)
# T3 sequence: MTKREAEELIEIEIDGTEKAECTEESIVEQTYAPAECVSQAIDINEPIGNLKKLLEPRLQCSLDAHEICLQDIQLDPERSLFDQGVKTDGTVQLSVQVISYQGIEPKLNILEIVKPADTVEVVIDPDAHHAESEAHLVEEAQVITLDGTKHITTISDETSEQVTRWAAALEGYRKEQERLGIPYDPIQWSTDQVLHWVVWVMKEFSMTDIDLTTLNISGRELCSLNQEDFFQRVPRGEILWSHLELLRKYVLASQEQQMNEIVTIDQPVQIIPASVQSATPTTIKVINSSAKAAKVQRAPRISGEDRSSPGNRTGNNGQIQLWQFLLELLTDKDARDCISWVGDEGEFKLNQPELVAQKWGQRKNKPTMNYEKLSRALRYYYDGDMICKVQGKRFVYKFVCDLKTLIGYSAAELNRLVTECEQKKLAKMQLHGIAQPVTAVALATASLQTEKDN
# In short: as §1
# ERG = molecular target: T4, ERG (Homo sapiens, UniProt P11308 1-479)
# T4 sequence: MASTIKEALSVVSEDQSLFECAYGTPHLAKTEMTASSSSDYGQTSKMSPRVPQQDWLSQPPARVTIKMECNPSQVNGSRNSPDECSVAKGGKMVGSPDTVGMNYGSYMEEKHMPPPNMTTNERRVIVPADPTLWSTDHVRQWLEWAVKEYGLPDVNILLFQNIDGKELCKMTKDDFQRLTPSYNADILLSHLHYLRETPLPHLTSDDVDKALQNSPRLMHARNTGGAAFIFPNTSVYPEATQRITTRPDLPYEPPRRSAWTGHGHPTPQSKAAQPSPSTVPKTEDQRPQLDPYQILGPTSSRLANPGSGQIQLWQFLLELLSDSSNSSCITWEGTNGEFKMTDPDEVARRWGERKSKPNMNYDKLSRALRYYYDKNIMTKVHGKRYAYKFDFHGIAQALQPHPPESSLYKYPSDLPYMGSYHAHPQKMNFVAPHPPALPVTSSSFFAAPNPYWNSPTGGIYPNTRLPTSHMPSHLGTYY
# In short: as §1
# ELF1 = ELF1 (Homo sapiens, UniProt P32519 1-619)
# In short: as §1
# EHF = molecular target: T5, EHF (Homo sapiens, UniProt Q9NZC4 1-300)
# T5 sequence: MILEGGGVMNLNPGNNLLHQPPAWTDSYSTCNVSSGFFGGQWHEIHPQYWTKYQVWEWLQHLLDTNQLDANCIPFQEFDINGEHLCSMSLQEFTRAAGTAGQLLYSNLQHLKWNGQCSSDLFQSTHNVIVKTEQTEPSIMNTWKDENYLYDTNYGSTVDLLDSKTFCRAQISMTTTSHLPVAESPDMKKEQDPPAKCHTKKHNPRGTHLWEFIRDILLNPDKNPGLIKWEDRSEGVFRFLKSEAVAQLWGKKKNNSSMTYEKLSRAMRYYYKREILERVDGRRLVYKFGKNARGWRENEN
# In short: as §1
# SPI1 = SPI1 (Homo sapiens, UniProt P17947 1-270)
# In short: as §1
# SPIB = SPIB (Homo sapiens, UniProt Q01892 1-262)
# In short: as §1
# ELK3 = molecular target: T6, ELK3 (Homo sapiens, UniProt P41970 1-407)
# T6 sequence: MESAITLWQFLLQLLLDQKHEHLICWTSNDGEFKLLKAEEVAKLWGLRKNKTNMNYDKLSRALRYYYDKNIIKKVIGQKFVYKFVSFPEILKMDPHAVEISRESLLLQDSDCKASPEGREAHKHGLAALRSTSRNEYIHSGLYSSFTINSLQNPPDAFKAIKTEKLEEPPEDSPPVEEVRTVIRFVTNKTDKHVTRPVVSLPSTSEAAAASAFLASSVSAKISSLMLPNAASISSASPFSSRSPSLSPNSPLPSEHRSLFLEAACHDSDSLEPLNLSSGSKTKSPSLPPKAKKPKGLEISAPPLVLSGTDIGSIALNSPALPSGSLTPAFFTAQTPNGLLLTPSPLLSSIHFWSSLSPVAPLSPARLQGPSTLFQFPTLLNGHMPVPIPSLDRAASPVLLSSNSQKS
# In short: as §1
# SPIB, sequence (Q01892 whole entry): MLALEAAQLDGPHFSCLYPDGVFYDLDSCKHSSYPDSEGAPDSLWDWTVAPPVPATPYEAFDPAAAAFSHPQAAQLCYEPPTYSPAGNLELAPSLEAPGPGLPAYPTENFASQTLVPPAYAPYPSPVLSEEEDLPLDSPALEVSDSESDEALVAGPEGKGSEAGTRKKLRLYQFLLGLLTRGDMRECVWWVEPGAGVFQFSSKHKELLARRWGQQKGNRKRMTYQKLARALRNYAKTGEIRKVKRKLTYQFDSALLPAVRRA
# ELF1, sequence (P32519 whole entry): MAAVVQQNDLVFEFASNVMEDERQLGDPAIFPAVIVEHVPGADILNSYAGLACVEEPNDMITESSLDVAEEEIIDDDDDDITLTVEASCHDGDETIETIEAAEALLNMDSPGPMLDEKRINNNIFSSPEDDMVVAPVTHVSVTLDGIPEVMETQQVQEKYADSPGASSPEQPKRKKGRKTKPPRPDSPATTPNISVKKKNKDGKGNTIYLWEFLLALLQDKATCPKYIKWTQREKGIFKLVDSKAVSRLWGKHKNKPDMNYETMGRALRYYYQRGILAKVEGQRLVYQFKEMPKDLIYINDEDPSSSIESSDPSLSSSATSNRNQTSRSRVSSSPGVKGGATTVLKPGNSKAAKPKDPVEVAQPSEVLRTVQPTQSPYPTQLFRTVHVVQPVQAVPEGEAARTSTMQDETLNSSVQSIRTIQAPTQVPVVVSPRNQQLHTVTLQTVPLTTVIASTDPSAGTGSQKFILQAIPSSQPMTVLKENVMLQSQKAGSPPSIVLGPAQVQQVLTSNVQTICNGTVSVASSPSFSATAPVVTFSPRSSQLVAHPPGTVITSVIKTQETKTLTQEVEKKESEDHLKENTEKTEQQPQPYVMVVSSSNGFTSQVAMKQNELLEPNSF
sequence,measurement,setting,value
TACCAA,binding signal,FLI1,"1.14 fold enrichment (6-mer frequency, TF over GST control)"
same,binding signal,ELK1,"1.17 fold enrichment (6-mer frequency, TF over GST control)"
same,binding signal,GABPA,"1.11 fold enrichment (6-mer frequency, TF over GST control)"
same,binding signal,ERG,"1.18 fold enrichment (6-mer frequency, TF over GST control)"
same,binding signal,ELF1,"1.21 fold enrichment (6-mer frequency, TF over GST control)"
same,binding signal,EHF,"1.13 fold enrichment (6-mer frequency, TF over GST control)"
same,binding signal,SPI1,"1.16 fold enrichment (6-mer frequency, TF over GST control)"
same,binding signal,SPIB,"1.13 fold enrichment (6-mer frequency, TF over GST control)"
same,binding signal,ELK3,"1.05 fold enrichment (6-mer frequency, TF over GST control)"
TACCAC,binding signal,FLI1,"1.2 fold enrichment (6-mer frequency, TF over GST control)"
same,binding signal,ELK1,"1.32 fold enrichment (6-mer frequency, TF over GST control)"
same,binding signal,GABPA,"1.18 fold enrichment (6-mer frequency, TF over GST control)"
same,binding signal,ERG,"1.17 fold enrichment (6-mer frequency, TF over GST control)"
same,binding signal,ELF1,"1.32 fold enrichment (6-mer frequency, TF over GST control)"
same,binding signal,EHF,"1.23 fold enrichment (6-mer frequency, TF over GST control)"
same,binding signal,SPI1,"1.24 fold enrichment (6-mer frequency, TF over GST control)"
same,binding signal,SPIB,"1.26 fold enrichment (6-mer frequency, TF over GST control)"
same,binding signal,ELK3,"1.14 fold enrichment (6-mer frequency, TF over GST control)"
TCATTC,binding signal,FLI1,"1.27 fold enrichment (6-mer frequency, TF over GST control)"
same,binding signal,ELK1,"1.22 fold enrichment (6-mer frequency, TF over GST control)"
same,binding signal,GABPA,"1.26 fold enrichment (6-mer frequency, TF over GST control)"
same,binding signal,ERG,"1.27 fold enrichment (6-mer frequency, TF over GST control)"
same,binding signal,ELF1,"1.28 fold enrichment (6-mer frequency, TF over GST control)"
same,binding signal,EHF,"1.17 fold enrichment (6-mer frequency, TF over GST control)"
same,binding signal,SPI1,"1.24 fold enrichment (6-mer frequency, TF over GST control)"
same,binding signal,SPIB,"1.19 fold enrichment (6-mer frequency, TF over GST control)"
same,binding signal,ELK3,"1.28 fold enrichment (6-mer frequency, TF over GST control)"
AAGATG,binding signal,FLI1,"1.17 fold enrichment (6-mer frequency, TF over GST control)"
same,binding signal,ELK1,"1.17 fold enrichment (6-mer frequency, TF over GST control)"
same,binding signal,GABPA,"1.11 fold enrichment (6-mer frequency, TF over GST control)"
same,binding signal,ERG,"1.11 fold enrichment (6-mer frequency, TF over GST control)"
same,binding signal,ELF1,"1.09 fold enrichment (6-mer frequency, TF over GST control)"
same,binding signal,EHF,"1.1 fold enrichment (6-mer frequency, TF over GST control)"
same,binding signal,SPI1,"1.09 fold enrichment (6-mer frequency, TF over GST control)"
same,binding signal,SPIB,"1.16 fold enrichment (6-mer frequency, TF over GST control)"
same,binding signal,ELK3,"1.19 fold enrichment (6-mer frequency, TF over GST control)"
GCCTCT,binding signal,FLI1,"1.39 fold enrichment (6-mer frequency, TF over GST control)"
same,binding signal,ELK1,"1.38 fold enrichment (6-mer frequency, TF over GST control)"
same,binding signal,GABPA,"1.37 fold enrichment (6-mer frequency, TF over GST control)"
same,binding signal,ERG,"1.35 fold enrichment (6-mer frequency, TF over GST control)"
same,binding signal,ELF1,"1.36 fold enrichment (6-mer frequency, TF over GST control)"
same,binding signal,EHF,"1.29 fold enrichment (6-mer frequency, TF over GST control)"
same,binding signal,SPI1,"1.31 fold enrichment (6-mer frequency, TF over GST control)"
same,binding signal,SPIB,"1.42 fold enrichment (6-mer frequency, TF over GST control)"
same,binding signal,ELK3,"1.32 fold enrichment (6-mer frequency, TF over GST control)"
CCGTTT,binding signal,FLI1,"1.47 fold enrichment (6-mer frequency, TF over GST control)"
same,binding signal,ELK1,"1.36 fold enrichment (6-mer frequency, TF over GST control)"
same,binding signal,GABPA,"1.33 fold enrichment (6-mer frequency, TF over GST control)"
same,binding signal,ERG,"1.57 fold enrichment (6-mer frequency, TF over GST control)"
same,binding signal,ELF1,"1.29 fold enrichment (6-mer frequency, TF over GST control)"
same,binding signal,EHF,"1.33 fold enrichment (6-mer frequency, TF over GST control)"
same,binding signal,SPI1,"1.56 fold enrichment (6-mer frequency, TF over GST control)"
same,binding signal,SPIB,"1.39 fold enrichment (6-mer frequency, TF over GST control)"
same,binding signal,ELK3,"1.35 fold enrichment (6-mer frequency, TF over GST control)"
TTCTAG,binding signal,FLI1,"1.27 fold enrichment (6-mer frequency, TF over GST control)"
same,binding signal,ELK1,"1.26 fold enrichment (6-mer frequency, TF over GST control)"
same,binding signal,GABPA,"1.38 fold enrichment (6-mer frequency, TF over GST control)"
same,binding signal,ERG,"1.33 fold enrichment (6-mer frequency, TF over GST control)"
same,binding signal,ELF1,"1.25 fold enrichment (6-mer frequency, TF over GST control)"
same,binding signal,EHF,"1.2 fold enrichment (6-mer frequency, TF over GST control)"
same,binding signal,SPI1,"1.2 fold enrichment (6-mer frequency, TF over GST control)"
same,binding signal,SPIB,"1.14 fold enrichment (6-mer frequency, TF over GST control)"
same,binding signal,ELK3,"1.3 fold enrichment (6-mer frequency, TF over GST control)"
TAAACT,binding signal,FLI1,"1.13 fold enrichment (6-mer frequency, TF over GST control)"
same,binding signal,ELK1,"1.24 fold enrichment (6-mer frequency, TF over GST control)"
same,binding signal,GABPA,"1.19 fold enrichment (6-mer frequency, TF over GST control)"
same,binding signal,ERG,"1.14 fold enrichment (6-mer frequency, TF over GST control)"
same,binding signal,ELF1,"1.13 fold enrichment (6-mer frequency, TF over GST control)"
same,binding signal,EHF,"1.15 fold enrichment (6-mer frequency, TF over GST control)"
same,binding signal,SPI1,"1.15 fold enrichment (6-mer frequency, TF over GST control)"
same,binding signal,SPIB,"1.23 fold enrichment (6-mer frequency, TF over GST control)"
same,binding signal,ELK3,"1.27 fold enrichment (6-mer frequency, TF over GST control)"
